± gives the standard deviation of the averaged measurements. The full ranking holds about 33,000 sequences; the median of “E-score (dimensionless, -0.5 to 0.5)” is about -0.049, and the highest 2% start at about 0.37. The entries come from a sample that favours the highest values as a whole.
Each sequence was assayed on T1, PmTbr T-box DNA-binding domain (GST fusion) (assay: PBM E-score of 8-mer (E-score (dimensionless, -0.5 to 0.5)); Tbr is Tbrain of the sea star Patiria miniata (Pm) or the sea urchin Strongylocentrotus purpuratus (Sp); higher = stronger binding preference). Conditions: the construct has about 5 more residues each side.
T1 sequence: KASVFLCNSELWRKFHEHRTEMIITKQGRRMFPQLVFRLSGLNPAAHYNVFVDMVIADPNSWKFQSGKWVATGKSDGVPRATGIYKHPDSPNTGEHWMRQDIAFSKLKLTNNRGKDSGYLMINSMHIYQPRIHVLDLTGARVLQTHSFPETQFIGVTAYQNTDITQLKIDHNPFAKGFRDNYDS
Method in brief: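 Primer extension turned Universal Agilent oligonucleotide arrays double-stranded. They were incubated with 200 nM protein in PBS (pH 7.5); the protein was a GST-fused Tbr T-box DNA-binding domain expressed in BL21 E. coli at 20 °C and purified on glutathione. Every ungapped 8-mer was scored from the scanned, quantified probe intensities, and the Universal PBM Analysis Suite gave each an enrichment E-score averaged over duplicate arrays.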

| Sequence | PBM E-score of 8-mer |
| --- | --- |
| AACCTATA | -0.0111 ± 0.13 |
| GCACCACA | 0.133 ± 0.047 |
| GCACCCGA | 0.15 ± 0.0018 |
| GTACAGTA | 0.0854 ± 0.013 |
| GAAGATCC | -0.101 ± 0.034 |
| GCTAGCAC | 0.33 ± 0.0063 |
| ATTGGAGG | 0.0195 ± 0.049 |
| AGGAGAAA | -0.109 ± 0.19 |
| AATCTCTC | -0.0609 ± 0.011 |
| TACCTGCA | -0.174 ± 0.0055 |
| GCTCTAAC | 0.0585 ± 0.0059 |
| ACAACACC | 0.435 ± 0.023 |
| CCTAGTTC | -0.072 ± 0.0041 |
| CTAACATC | -0.1377 ± 0.00032 |
| ATATGTCG | 0.134 ± 0.029 |
| ATCACTTA | 0.194 ± 0.042 |
| CCGTCACA | 0.325 ± 0.024 |
| CGTCACAA | 0.175 ± 0.033 |
| CAAGGTTC | 0.0603 ± 0.055 |
| ACCATTGG | -0.068 ± 0.046 |
| CTCACCGA | 0.00965 ± 0.039 |
| CAATATCG | 0.06478 ± 0.00031 |

| Sequence | PBM E-score of 8-mer |
| --- | --- |
| GGCCTGAC | -0.103 ± 0.02 |
| ATCACCAA | 0.17 ± 0.016 |
| GCGTGAAA | 0.4552 ± 0.0024 |
| CACTTGTA | 0.0949 ± 0.008 |
| AGTGGCAC | 0.334 ± 0.008 |
| GGTTCATA | 0.0267 ± 0.028 |
| CGAGATCC | 0.0268 ± 0.01 |
| AACACTCC | 0.288 ± 0.029 |
| TAAGTGGA | -0.141 ± 0.0053 |
| CTACATGA | -0.0685 ± 0.044 |
| TGTTTGAA | 0.112 ± 0.0038 |
| GCTTGTCA | 0.0851 ± 0.047 |
| CTTTGGCA | 0.288 ± 0.017 |
| CCACCTAA | 0.146 ± 0.058 |
| GTTGACAA | 0.3821 ± 0.0035 |
| ACGCGTTC | 0.138 ± 0.014 |
| GGTGATAA | 0.413 ± 0.018 |
| CCACTTAC | 0.201 ± 0.0076 |
| CCTAGAGG | -0.0482 ± 0.018 |
| AGTGCTAG | 0.358 ± 0.0077 |
| GATGGCCC | -0.138 ± 0.0089 |
| GACAAGGC | 0.101 ± 0.025 |

| Sequence | PBM E-score of 8-mer |
| --- | --- |
| ACTCCTCG | 0.219 ± 0.032 |
| CTGACACC | 0.464 ± 0.0063 |
| GGGTGCGA | 0.4765 ± 0.0031 |
| ACCCCGCC | 0.119 ± 0.051 |
| CGACTCAG | -0.0525 ± 0.0052 |
| AGAGCATC | -0.226 ± 0.1 |
| ACCCCAGT | -0.138 ± 0.1 |
| TACTGACA | 0.1838 ± 0.00074 |
| ACCAGCCT | -0.14 ± 0.082 |
| GTCGTTCA | 0.19 ± 0.052 |
| AGGCTTGG | -0.2 ± 0.011 |
| CACCTGGC | 0.427 ± 0.007 |
| CACCTCAC | 0.4504 ± 0.0025 |
| CAGCGTGA | 0.266 ± 0.0088 |
| ACCGTCGT | 0.162 ± 0.045 |
| AGTGCCAC | 0.287 ± 0.014 |
| ATCTTTTG | -0.2448 ± 0.0018 |
| CTTCTATC | -0.198 ± 0.025 |
| TAGGTTAA | -0.216 ± 0.0052 |
| ATTAGCGG | 0.121 ± 0.025 |
| GTGTCACA | 0.445 ± 0.0066 |
| AAGTGAGA | 0.429 ± 0.0088 |

| Sequence | PBM E-score of 8-mer |
| --- | --- |
| CACCAATA | 0.224 ± 0.056 |
| GCGTGTGA | 0.373 ± 0.016 |
| ATAGGTGA | 0.345 ± 0.028 |
| GTTCGCGA | 0.338 ± 0.019 |
| CATTTTGC | -0.00766 ± 0.017 |
| ACCATGGC | -0.0471 ± 0.08 |
| GGTTCGAC | 0.0606 ± 0.091 |
| GGGGGGCA | -0.327 ± 0.0093 |
| CCTCCACA | 0.233 ± 0.021 |
| CGTGTCTA | 0.0962 ± 0.0027 |
| GTGTTAAC | 0.438 ± 0.017 |
| CTTGACCC | -0.326 ± 0.035 |
| ACATTCGC | 0.267 ± 0.042 |
| AGTGTTTA | 0.258 ± 0.043 |
| CACTTGCG | 0.376 ± 0.019 |
| GGCGACAC | 0.402 ± 0.019 |
| ACACATTG | 0.39 ± 0.017 |
| GGTGACAA | 0.47312 ± 1.4e-05 |
| ACGGTGAT | 0.202 ± 0.0041 |
| CACCTTTC | 0.411 ± 0.034 |

— the supplement of paper PMC4166925
